21 compounds from PubChem BioAssay (NCATS) can be followed below.

Results filed as inconclusive are left out. A number with no mark means an inactive call. The call rests on the fitted dose curve; in most records, active means well fitted inhibition curve with a large enough effect; inconclusive means small, poorly fitted or top-dose-only effect; inactive means flat fitted curve, though single readings scatter.

The target of this assay is Lysine-specific demethylase 5B (Homo sapiens) (UniProt Q9UGL1). In words: Optimization screen for KDM5B Histone Demethylases FDH coupled qHTS against the LOPAC library (AID 1347166). Further: 0% is about no effect. Conditions: KDM5B demethylation, FDH-coupled NADH fluorescence (FDH is formaldehyde dehydrogenase); series mostly up to 57.5 µM; activity, negative = inhibition: at the top concentration. An excerpt: Assay Submitter (PI): Qin Yan, Ph.D. (Yale University) and Xiaodong Cheng, Ph.D. (MD Anderson)
Sequence of Lysine-specific demethylase 5B (Homo sapiens) (Q9UGL1 whole entry, looked up): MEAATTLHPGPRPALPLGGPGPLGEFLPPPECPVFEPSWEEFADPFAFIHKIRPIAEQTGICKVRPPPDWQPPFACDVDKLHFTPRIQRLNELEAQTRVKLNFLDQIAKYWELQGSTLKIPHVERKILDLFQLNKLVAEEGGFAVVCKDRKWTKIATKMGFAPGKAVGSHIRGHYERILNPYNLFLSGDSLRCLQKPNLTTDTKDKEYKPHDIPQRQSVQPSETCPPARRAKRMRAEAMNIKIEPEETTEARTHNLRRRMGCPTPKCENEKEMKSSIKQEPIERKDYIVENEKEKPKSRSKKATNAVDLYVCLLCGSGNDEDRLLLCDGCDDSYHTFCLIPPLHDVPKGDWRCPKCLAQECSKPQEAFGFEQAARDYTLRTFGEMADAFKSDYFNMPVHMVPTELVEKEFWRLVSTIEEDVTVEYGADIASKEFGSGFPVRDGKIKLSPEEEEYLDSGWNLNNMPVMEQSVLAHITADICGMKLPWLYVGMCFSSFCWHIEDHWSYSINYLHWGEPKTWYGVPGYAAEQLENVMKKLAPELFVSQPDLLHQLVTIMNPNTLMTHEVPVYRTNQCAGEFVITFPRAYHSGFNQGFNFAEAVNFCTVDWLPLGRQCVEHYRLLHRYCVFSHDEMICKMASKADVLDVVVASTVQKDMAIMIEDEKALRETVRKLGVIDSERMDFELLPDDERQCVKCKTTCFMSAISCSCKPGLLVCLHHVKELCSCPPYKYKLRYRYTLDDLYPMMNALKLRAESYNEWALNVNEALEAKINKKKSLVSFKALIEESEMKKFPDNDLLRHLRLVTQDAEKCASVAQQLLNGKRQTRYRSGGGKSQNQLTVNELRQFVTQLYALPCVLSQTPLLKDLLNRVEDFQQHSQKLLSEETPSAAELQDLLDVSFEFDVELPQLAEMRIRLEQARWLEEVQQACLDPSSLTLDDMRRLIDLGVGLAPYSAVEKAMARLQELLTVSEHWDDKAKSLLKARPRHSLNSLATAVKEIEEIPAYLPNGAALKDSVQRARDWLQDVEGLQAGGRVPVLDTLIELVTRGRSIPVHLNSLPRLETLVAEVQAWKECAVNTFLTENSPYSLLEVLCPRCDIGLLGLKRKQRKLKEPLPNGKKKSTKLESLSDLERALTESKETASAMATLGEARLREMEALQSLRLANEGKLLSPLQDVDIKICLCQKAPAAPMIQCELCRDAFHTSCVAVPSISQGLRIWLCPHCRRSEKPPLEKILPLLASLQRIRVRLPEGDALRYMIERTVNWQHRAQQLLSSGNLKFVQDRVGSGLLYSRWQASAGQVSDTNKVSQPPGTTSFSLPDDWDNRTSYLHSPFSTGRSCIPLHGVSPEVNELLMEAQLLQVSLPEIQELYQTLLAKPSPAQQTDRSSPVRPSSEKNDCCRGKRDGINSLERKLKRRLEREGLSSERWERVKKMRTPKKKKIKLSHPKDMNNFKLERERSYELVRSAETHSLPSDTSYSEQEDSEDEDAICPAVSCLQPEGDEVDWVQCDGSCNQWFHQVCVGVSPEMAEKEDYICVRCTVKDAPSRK
This project was funded as part of the NCI NEXT Program and Chemical Biology Consortium (CBC)
The histone demethylases, KDM5A and KDM5B catalyze the demethylation of lysine 4 on histone H3 (H3K4me3/2). They
are overexpressed in a variety of cancers and have been implicated in cancer cell growth, metastasis, drug resistance, and tumor growth. KDM5A is amplified and overexpressed in breast and gastric cancer; and is translocated in leukemia. While KDM5B is highly expressed in human mammary tumors and breast cancer cell lines, but not in normal adult breast tissue. Moreover, knockdown of KDM5B leads to upregulation of tumor suppressor genes, including BRCA1. The goal of this project is to employ qHTS to identify selective small molecule inhibitors of KDM5A/B demethylase activity to better understand the role of KDM5 in cancer and to develop novel therapies.
We employed an FDH-coupled assay previously reported by Sakurai et al. to monitor in vitro KDM5 demethylase activity. Compounds showing dose response inhibition are re-acquired, validated, and tested for non-specific interference with the formaldehyde dehydrogenase (FDH) counterscreen. True inhibitors are validated using an AlphaLisa secondary screen, which employs an H3K4(me2-1)-specific antibody to monitor demethylation of a biotin-tagged H3K4(me3) peptide substrate. Inhibitors are profiled against KDM4A and KDM6A AlphaLisa counterscreens to determine level of demethylase specificity; and against the TruHits counterscreen to eliminate non-specific inhibitory activity on the AlphaLISA detection method. Selective inhibitors identified from the primary and secondary screening are tested in cells using immunofluorescence to monitor global H3K4 tri-methylation as a measure of KDM5A/B inhibition. This assay is run against the NCGC Lopac collection of about 1,200 compounds to evaluate its amenability to quantitative High Throughput Screening (qHTS) platform.
Early Translation Branch (ETB)
National Center for Advancing Translational Sciences (NCATS), Rockville, MD
National Institute of Health (NIH), Bethesda, Maryland
[1] Sakurai, M et al. A miniaturized screen for inhibitors of Jumonji histone demethylases. Mol Biosyst. 2010 Feb;6(2):357-64. doi: 10.1039/b912993f. Epub 2009 Oct 8.
1536-well Black, solid bottom, medium binding assay plate is purchased from Greiner Bio-one. The enzymes (KDM5B) and substrate (H3K4me3/2) are provided by the principal investigators. The buffer for this assay is composed of 50mM HEPES at pH 7.5 with 0.01% Tween-20.
FDH coupled qHTS protocol:
Three microliter enzyme mix (buffer + 200nM KDM5BDeltaAP final concentration) is dispensed into the assay plate using the BioRAPTR Flying Reagent Dispenser (FRD; Beckton-Dickenson). Compound (at various final concentration) and control solution is pin transferred to the assay plate using the Kalypsys 1536-pin tool apparatus. The assay plate is incubated for 10 min at room temperature followed by addition of 1uL substrate mix (buffer + 100uM ascorbic acid, 50uM ferrous ammonium sulfate, 12.5uM H3K4Me3, 25uM a-ketoglutarate, 0.25 mM NAD+, 0.25 U/mL formaldehyde dehydrogenase using the FRD yielding a total reaction volume of 4 uL. Initial fluorescence (Read1) is detected using the PerkinElmer ViewLux plate reader equipped with 340 nm excitation and 450 nm emission filters. The final fluorescence (Read2) signal is obtained after 30 min of room temperature incubation. Delta RFU is calculated (Read2 - Read1) and is used to generated dose response curves
(In general: Quantitative high-throughput screening tests each substance at several concentrations.)
As for `NCCCCNCCCN`, the “activity, negative = inhibition” value is -5.03%. In the case of `Cc1c(OCC(F)(F)F)ccnc1CS(=O)c1nc2ccccc2[nH]1` (stereo unspecified) it was -6.48%; in that of `O=C(c1ccccc1)c1ccc2n1CCC2C(=O)O` (stereo unspecified), -7.21%; in that of `CC(C)c1ccc2c(c1)c(SC(C)(C)C)c(CC(C)(C)C(=O)O)n2Cc1ccc(Cl)cc1`, -4.35%. To `CC(=O)N1CCN(c2ccc(OC[C@H]3CO[C@](Cn4ccnc4)(c4ccc(Cl)cc4Cl)O3)cc2)CC1` belongs -3.33%; to `O=C(O)c1cccnc1Nc1cccc(C(F)(F)F)c1`, -5.13%; to `O=C1c2ccccc2-c2n[nH]c3cccc1c23`, -29.1%. In the case of `COc1ccc2cc([C@H](C)C(=O)O)ccc2c1` it was -7.31%; in that of `CC(=O)O[C@H]1C(=O)[C@@]2(C)C([C@H](OC(=O)c3ccccc3)[C@]3(O)C[C@H](OC(=O)[C@H](O)[C@@H](NC(=O)c4ccccc4)c4ccccc4)C(C)=C1C3(C)C)[C@]1(OC(C)=O)CO[C@@H]1C[C@@H]2O` (stereo partly specified), -10.8%; in that of `O=Nc1c(-c2c(O)[nH]c3cc(Br)ccc23)[nH]c2ccccc12`, -12%.

Take `Cc1cccc(C#Cc2ccccc2)n1`: the “activity, negative = inhibition” value is -18.3%. In the case of `Nc1ccn([C@@H]2O[C@H](CO)[C@@H](O)C2O)c(=O)n1` (stereo partly specified) it was -5.31%. To `Nc1nc(OCc2ccccc2)c2[nH]cnc2n1` belongs -1.22%. To `C[C@@H](N)C1CCC(C(=O)Nc2ccncc2)CC1` (stereo partly specified) belongs -3.95%.

As to `OC(CN1CCN(c2cccc(Cl)c2)CC1)C(c1ccccc1)c1ccccc1` (stereo unspecified), the “activity, negative = inhibition” value was -10.7%. In the case of `CC1(C)C(=O)N(CCN2CCC(C(=O)c3ccc(F)cc3)CC2)c2ccccc21` it was -4.54%; in that of `Cc1cc(O)c2c(c1)C(=O)c1cc(O)cc(O)c1C2=O`, -28.5%; in that of `Nc1nc(N)c(N=O)c(OCC2CCCCC2)n1`, -10.9%.

For `CN(C)CCCC1(c2ccc(F)cc2)OCc2cc(C#N)ccc21` (stereo unspecified), the “activity, negative = inhibition” value was -1.6%. As for `CC1(C)NC(=O)N(c2ccc([N+](=O)[O-])c(C(F)(F)F)c2)C1=O`, the “activity, negative = inhibition” value is 2.66%. To `COc1ccccc1N1CCN(CCN(C(=O)C2CCCCC2)c2ccccn2)CC1` belongs 5.21%.
